Calls of active or inactive are those of the source.
Tests used:
[1] = optical density shifts of acrAB sulA E. coli – strain DRC41, OD650, 48 h, E. coli filamentation inducer project, primary screen (AID 1152); settings: higher = more signal, called active from +8 up or from −8 down;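 note: E. coli MC1000 strain DRC41 lacking acrAB efflux pump and sulA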
[2] = probe aLefty1 binding on compound microarray – biochemical, small-molecule microarray, 635/667 nm fluorescence, primary screen (AID 1153); settings: higher = more signal;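 note: score merges spot fluorescence with signal-to-noise ratio from the scanned slide images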
[3] = plasmodial surface anion channel blockers, osmotic lysis – cell-based, P. falciparum Indochina, OD700, 1 h, primary screen (AID 1154); settings: P. falciparum Indochina infected RBC osmotic lysis, higher = more signal, called active from +8 up or from −8 down
[4] = plasmodial surface anion channel blockers, osmotic lysis – cell-based, P. falciparum Indochina, OD700, 2 h, primary screen (AID 1155);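 note: lysis reports solute entry through the parasite surface anion channel PSAC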; settings: P. falciparum Indochina infected erythrocytes, higher = more signal, called active from +8 up or from −8 down
[5] = changes in parasitized red cell lysis, either direction – P. falciparum Indochina, OD700, 3 h, PSAC antagonist project, primary screen (AID 1156); settings: P. falciparum-infected erythrocytes, osmotic lysis, higher = more signal, called active from +8 up or from −8 down
[6] = plasmodial surface anion channel blockers, osmotic lysis – cell-based, P. falciparum Indochina, OD700, 18 h, primary screen (AID 1157); settings: P. falciparum Indochina infected erythrocytes, osmotic lysis OD700, 18 h; higher = more signal, called active from +8 up or from −8 down
[7] = S6 kinase pathway phospho-S6 level changes – cell-based, A549, cytoblot, luminescence, serum-stimulated, primary screen (AID 1158); settings: 5 h, higher = more signal;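 note: serum-stimulated A549 lung adenocarcinoma cells; signal is phosphorylated S6 detected by cytoblot immunostaining with HRP secondary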
[8] = target: NADPH oxidase 2 (Homo sapiens) (UniProt P04839); assay: compounds shifting NOX2 Amplex Red fluorescence – cell-based, HEK293-NOX2, PMA-stimulated, NOX inhibitor project, primary screen (AID 1159); settings: 45 min, higher = more signal, called active from +8 up or from −8 down; note: test concentration not given here
[9] = target: NADPH oxidase 4 (Homo sapiens) (UniProt Q9NPH5); assay: compounds shifting NOX4 Amplex Red fluorescence – cell-based, HEK293-NOX4, tetracycline-induced, NOX inhibitor project, primary screen (AID 1160); settings: HEK293-NOX4, Amplex Red H2O2 fluorescence, 45 min; higher = more signal, called active from +8 up or from −8 down
[10] = target: NADPH oxidase 5 (Homo sapiens) (UniProt Q96PH1); assay: compounds shifting NOX5 Amplex Red fluorescence – cell-based, HEK293-NOX5, NOX inhibitor project, primary screen (AID 1161); settings: HEK293-NOX5, ionomycin, 45 min, higher = more signal
NADPH oxidase 5 (Homo sapiens), sequence (Q96PH1 whole entry, looked up): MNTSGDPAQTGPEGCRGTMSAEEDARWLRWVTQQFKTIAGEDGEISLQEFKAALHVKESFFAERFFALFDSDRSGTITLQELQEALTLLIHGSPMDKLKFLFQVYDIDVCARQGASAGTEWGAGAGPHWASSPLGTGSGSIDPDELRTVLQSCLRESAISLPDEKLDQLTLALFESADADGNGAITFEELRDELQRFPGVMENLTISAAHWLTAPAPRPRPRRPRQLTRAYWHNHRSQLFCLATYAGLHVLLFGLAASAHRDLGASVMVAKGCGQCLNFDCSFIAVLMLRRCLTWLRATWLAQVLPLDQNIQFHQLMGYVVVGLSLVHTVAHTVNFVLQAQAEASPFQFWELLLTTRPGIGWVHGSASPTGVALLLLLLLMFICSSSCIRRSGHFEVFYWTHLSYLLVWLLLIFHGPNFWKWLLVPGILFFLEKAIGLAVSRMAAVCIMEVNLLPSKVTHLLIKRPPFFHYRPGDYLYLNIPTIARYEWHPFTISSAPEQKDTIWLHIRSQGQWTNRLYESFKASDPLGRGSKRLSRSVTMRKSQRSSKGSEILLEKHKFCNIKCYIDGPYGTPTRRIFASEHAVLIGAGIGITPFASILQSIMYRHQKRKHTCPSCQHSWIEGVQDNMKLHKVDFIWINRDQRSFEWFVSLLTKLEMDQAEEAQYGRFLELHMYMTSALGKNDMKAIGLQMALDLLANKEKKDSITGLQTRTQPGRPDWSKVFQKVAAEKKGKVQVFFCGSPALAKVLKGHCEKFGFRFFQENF

NADPH oxidase 4 (Homo sapiens), sequence (Q9NPH5 whole entry, looked up): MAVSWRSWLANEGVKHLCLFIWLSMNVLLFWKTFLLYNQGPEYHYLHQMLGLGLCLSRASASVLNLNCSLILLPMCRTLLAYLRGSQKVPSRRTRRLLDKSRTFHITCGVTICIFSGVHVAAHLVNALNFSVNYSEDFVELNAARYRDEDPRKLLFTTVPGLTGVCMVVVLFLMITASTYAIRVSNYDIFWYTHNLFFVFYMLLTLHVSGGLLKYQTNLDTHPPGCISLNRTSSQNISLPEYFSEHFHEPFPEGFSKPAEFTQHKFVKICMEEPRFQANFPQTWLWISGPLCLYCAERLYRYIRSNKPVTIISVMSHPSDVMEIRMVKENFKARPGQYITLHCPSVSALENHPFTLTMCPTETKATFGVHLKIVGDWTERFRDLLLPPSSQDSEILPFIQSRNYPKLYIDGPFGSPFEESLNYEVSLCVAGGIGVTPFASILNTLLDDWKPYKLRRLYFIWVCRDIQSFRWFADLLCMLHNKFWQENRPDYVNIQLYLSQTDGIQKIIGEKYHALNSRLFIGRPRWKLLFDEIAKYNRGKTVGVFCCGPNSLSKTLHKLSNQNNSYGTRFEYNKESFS
NADPH oxidase 2 (Homo sapiens), sequence (P04839 whole entry, looked up): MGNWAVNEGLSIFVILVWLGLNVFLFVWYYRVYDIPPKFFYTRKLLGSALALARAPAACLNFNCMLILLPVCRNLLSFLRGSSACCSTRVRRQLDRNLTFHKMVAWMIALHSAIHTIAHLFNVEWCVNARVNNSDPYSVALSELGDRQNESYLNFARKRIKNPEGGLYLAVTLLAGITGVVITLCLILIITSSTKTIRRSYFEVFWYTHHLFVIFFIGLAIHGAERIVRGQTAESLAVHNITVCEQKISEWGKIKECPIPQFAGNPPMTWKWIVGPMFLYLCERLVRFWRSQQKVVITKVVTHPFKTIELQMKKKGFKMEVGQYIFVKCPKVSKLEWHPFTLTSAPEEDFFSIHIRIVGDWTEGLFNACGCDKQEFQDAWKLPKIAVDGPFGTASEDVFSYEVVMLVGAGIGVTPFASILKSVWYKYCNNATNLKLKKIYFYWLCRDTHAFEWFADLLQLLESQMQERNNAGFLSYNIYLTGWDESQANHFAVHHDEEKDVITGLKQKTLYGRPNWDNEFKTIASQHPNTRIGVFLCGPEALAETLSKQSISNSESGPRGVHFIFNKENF

SMILES	z-score [1]	composite z-score [2]	z-score [3]	z-score [4]	z-score [5]	z-score [6]	z-score [7]	z-score [8]	z-score [9]	z-score [10]
[N-]=[N+]=NCc1ccccc1C[C@@]1(C(N)=O)N=C(c2ccc(OCCCO)cc2)O[C@@H]1c1ccccc1N=[N+]=[N-]	-1.04 (inactive)	0.045	32.4 (active)	31.4 (active)	1.81 (inactive)	2.31 (inactive)	-0.441	0.0502 (inactive)	-0.393 (inactive)	-1.89
C=C1C(=O)C=C2CN(C(=O)c3ccccc3)[C@@](Cc3ccc(F)cc3)(C(=O)OC)[C@@H]12	-2.05 (inactive)	0.676	-0.0775 (inactive)	-1.39 (inactive)	-1.69 (inactive)	-1.83 (inactive)	-1.06	-3.94 (inactive)	-4.76 (inactive)	-3.73
CC(C)(C)OC(=O)N1[C@@H](C=C(Br)Br)COC1(C)C	1.98 (inactive)	-0.147	-0.794 (inactive)	-1.16 (inactive)	-0.884 (inactive)	-1.66 (inactive)	0.855	2.82 (inactive)	0.4 (inactive)	-0.152
COCCCNC(=O)[C@]1(Cc2ccccc2N=[N+]=[N-])N=C(c2ccc(OCCCO)cc2)O[C@@H]1c1ccccc1	-0.112 (inactive)	0.749	28.8 (active)	22.5 (active)	2.38 (inactive)	3.2 (inactive)	0.008	-2.28 (inactive)	0.471 (inactive)	0.124
CCCNC(=O)[C@@]1(Sc2ccc(C)cc2)CC(=O)N(Cc2cc(C(F)(F)F)cc(C(F)(F)F)c2)[C@@H]1c1ccc(CO)cc1	1.63 (inactive)	-0.193	2.74 (inactive)	0.285 (inactive)	0.25 (inactive)	-1.15 (inactive)	2.9	0.584 (inactive)	-0.589 (inactive)	0.207
COC(=O)C1=CC(c2ccc(CO)cc2)=CC(C2CC2)N(Cc2cc3c(cc2Br)OCO3)C=C1C(=O)OC (stereo not given)	-0.938 (inactive)	0.3	10.6 (active)	0.856 (inactive)	0.954 (inactive)	0.572 (inactive)	-0.625	-0.853 (inactive)	-0.385 (inactive)	0.857
CCN1C(=O)C2CC(=O)C3C(CN(S(=O)(=O)c4ccc(C)cc4)C3c3ccc(C)cc3)C2C1=O (stereo not given)	0.344 (inactive)	-0.0967	1.04 (inactive)	0.804 (inactive)	0.135 (inactive)	0.609 (inactive)	-0.0511	-0.374 (inactive)	-0.0929 (inactive)	-0.525
COc1ccc(CCNC(=O)[C@@]2(C)c3ccccc3C(=O)N(Cc3ccc(OC(F)(F)F)cc3)[C@H]2c2ccc(CO)cc2)cc1	-0.933 (inactive)	-0.588	7.22 (inactive)	1.67 (inactive)	1.79 (inactive)	1.16 (inactive)	0.029	-0.61 (inactive)	-0.547 (inactive)	-1.23
CN1C(=O)C2C=CC(C(O)c3ccc(I)cc3)N(N(c3ccccc3)c3ccccc3)C2C1=O (stereo not given)	-1.27 (inactive)	0.193	3.99 (inactive)	1.62 (inactive)	0.537 (inactive)	1.54 (inactive)	-1.19	0.461 (inactive)	1.23 (inactive)	-0.585
CC(C)C[C@H]1NC(=O)CNC(=O)[C@@]23C(=O)N[C@@H](Cc4ccccc4)C2[C@H](C)[C@@]2(C)O[C@H]2C3/C=C/C/C=C\CNC1=O (stereo not given in full)	-0.592 (inactive)	-0.103	0.392 (inactive)	0.41 (inactive)	-0.352 (inactive)	-0.0621 (inactive)	0.662	0.429 (inactive)	1.21 (inactive)	-0.495
COCCOC(=O)N1C(=O)[C@@]2(c3cc(C#CC4(O)CCCCCC4)ccc31)[C@H](C(N)=O)[C@H]1C(=O)O[C@H](c3ccccc3)[C@H](c3ccccc3)N1[C@@H]2c1ccc(OCCO)cc1	-0.0172 (inactive)	0.0861	3.59 (inactive)	1.45 (inactive)	0.843 (inactive)	1.01 (inactive)	0.0826	1.52 (inactive)	0.984 (inactive)	0.923
COc1cc(Cc2cc3c(c(CCc4ccccc4)n2)[Si](C(C)C)(C(C)C)O[C@H]3c2ccccc2)cc(OC)c1OC	-1.77 (inactive)	0.101	-0.436 (inactive)	0.356 (inactive)	-3.89 (inactive)	0.0416 (inactive)	-0.557	1.25 (inactive)	-2.98 (inactive)	-3.87
COC(=O)[C@@]1(Cc2ccc(F)cc2)[C@H]2c3cc(C(=O)N4CCCC4)n(CCSCCO)c3C[C@H]2CN1C(=O)c1ccccc1	-0.683 (inactive)	0.433	1.37 (inactive)	0.367 (inactive)	0.189 (inactive)	0.618 (inactive)	0.332	0.639 (inactive)	-0.179 (inactive)	-0.345
CCCC=C(CCC)[C@@H](NC(=O)c1ccc(C(=O)OC)cc1)c1ccc(C(=O)OC)cc1	-1.99 (inactive)	0.211	0.67 (inactive)	0.409 (inactive)	1.33 (inactive)	0.618 (inactive)	-0.574	-0.542 (inactive)	-3.29 (inactive)	1.5
CC1C2C(CCCO)=CC(C3C(=O)N(C(N)=O)C(=O)C23)N1Cc1cccc(OC(F)(F)F)c1 (stereo not given)	-0.114 (inactive)	0.0982	0.376 (inactive)	0.0112 (inactive)	-0.308 (inactive)	0.0624 (inactive)	-0.207	0.217 (inactive)	0.509 (inactive)	0.107
COc1ccc([Si](C)(C)[C@H]2[C@H](CC(=O)N(CCO)Cc3ccccc3)O[C@@]3(C(=O)N(Cc4cccc(N5CCCCC5=O)c4)c4ccccc43)[C@@H]2C)cc1	1.52 (inactive)	0.109	11.3 (active)	1.31 (inactive)	0.4 (inactive)	-0.553 (inactive)	2.6	0.0671 (inactive)	0.591 (inactive)	2.24
[N-]=[N+]=Nc1ccccc1C[C@@]1(C(=O)NCC(O)CO)N=C(c2ccc(OCCCO)cc2)O[C@@H]1c1ccccc1N=[N+]=[N-] (stereo not given in full)	-0.193 (inactive)	-0.281	30.3 (active)	29.2 (active)	0.0029 (inactive)	8.12 (active)	0.191	-1.55 (inactive)	0.776 (inactive)	1.85
COc1ccc(C#Cc2ccc3c(c2)[C@]2(C(=O)N3)[C@H](c3ccccc3OCCO)N3[C@H](c4ccccc4)[C@H](c4ccccc4)OC(=O)[C@H]3[C@@H]2C(=O)NC[C@H](O)c2ccccc2)cc1	1.21 (inactive)	0.0147	1.71 (inactive)	1.71 (inactive)	0.0857 (inactive)	1.2 (inactive)	0.138	1.78 (inactive)	0.243 (inactive)	1.32
CCOC(=O)C[C@H]1[C@H](OC(=O)c2ccc(-c3ccccc3)cc2)[C@@H](NC(=O)c2ccc(-c3ccccc3)cc2)c2cc(OCCCO)ccc2N1C(=O)c1ccccc1	-0.825 (inactive)	0.0437	0.744 (inactive)	0.745 (inactive)	-0.392 (inactive)	0.678 (inactive)	-0.0382	0.546 (inactive)	-1.29 (inactive)	-0.655
CC(C)c1ccc(NN2C(C(O)C(C)c3ccccc3)C=CC3C(=O)N(c4ccccc4)C(=O)C32)cc1 (stereo not given)	-1.78 (inactive)	1.24	0.187 (inactive)	0.433 (inactive)	0.215 (inactive)	0.998 (inactive)	-1.44	-0.818 (inactive)	-2.63 (inactive)	-4.03
C[C@]1(C(=O)NC2CC2)c2ccccc2C(=O)N(Cc2cc(F)cc(C(F)(F)F)c2)[C@H]1c1ccc(CO)cc1	0.256 (inactive)	-0.351	3.02 (inactive)	0.334 (inactive)	0.678 (inactive)	0.597 (inactive)	0.0446	-0.0377 (inactive)	-0.978 (inactive)	-1.46
COc1ccc(NN2C(C(O)c3ccccc3)C=CC3C(=O)N(C4CCCCC4)C(=O)C32)cc1 (stereo not given)	-0.775 (inactive)	0.0479	11.8 (active)	2.25 (inactive)	1.31 (inactive)	1.22 (inactive)	-0.388	-2.76 (inactive)	-2.65 (inactive)	-2.39
CC[C@@H](O[Si](C#C[Si](C(C)C)(C(C)C)C(C)C)(C(C)C)C(C)C)c1cn([C@H](CO)Cc2ccccc2)nn1	0.922 (inactive)	-0.0094	0.355 (inactive)	0.49 (inactive)	-0.68 (inactive)	0.0878 (inactive)	-0.116	-0.69 (inactive)	0.408 (inactive)	-0.133
CC[C@H]1C2=C3C(CC[C@H]4C(OCc5ccc(F)cc5C(F)(F)F)OC[C@](C)([C@@H]34)N(C(=O)OC(C)(C)C)C2)C(COC(C)=O)C1COC(C)=O (stereo not given in full)	-2.44 (inactive)	0.713	0.408 (inactive)	-0.248 (inactive)	0.483 (inactive)	0.323 (inactive)	-0.772	-1.05 (inactive)	-2.56 (inactive)	-1.43
COC(=O)[C@@]1(Cc2ccc(F)cc2)[C@H]2c3cc(C(=O)N4CCCC4)n(Cc4ccc(OC(F)(F)F)cc4)c3C[C@H]2CN1C(=O)c1ccccc1	-2.47 (inactive)	-0.0141	0.498 (inactive)	0.851 (inactive)	-0.194 (inactive)	0.642 (inactive)	0.0769	0.372 (inactive)	0.32 (inactive)	-0.51
CCOC(=O)C1=CCC(c2cccn2C(=O)OC(C)(C)C)N(S(=O)(=O)c2ccc(C)cc2)C1 (stereo not given)	-0.258 (inactive)	0.245	7.3 (inactive)	1.26 (inactive)	0.312 (inactive)	0.486 (inactive)	-0.0414	-0.035 (inactive)	0.754 (inactive)	0.499
